The text below walks through data of publication PMC7819943, “Rice protein-binding microarrays: a tool to detect cis-acting elements near promoter regions in rice”.

Whole data set: some 68,000 sequences, median “fluorescence intensity (a.u.)” near 9,100, cut for the highest 2% near 16,000. Many of the other results were omitted from the sample, so the highest values are more common in it than they were.

OsWRKY34, sequence (Q0JBA9 entry or part of it): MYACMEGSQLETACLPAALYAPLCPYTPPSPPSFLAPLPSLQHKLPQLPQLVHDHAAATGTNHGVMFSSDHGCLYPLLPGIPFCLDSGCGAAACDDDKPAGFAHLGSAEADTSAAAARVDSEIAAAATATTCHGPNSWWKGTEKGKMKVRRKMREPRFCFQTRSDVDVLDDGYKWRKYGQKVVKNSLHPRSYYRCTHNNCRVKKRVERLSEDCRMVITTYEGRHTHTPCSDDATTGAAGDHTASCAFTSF

The target of the assay is OsWRKY34 (Oryza sativa, UniProt Q0JBA9 1-250). As to the kind of experiment: protein-binding microarray (RPBM); PBS, 2% BSA, 51.3 ng/ul salmon testes DNA, 50 uM zinc acetate, 200 nM TF, 25 C, 1 h; high values mean tight binding. Particulars: protein: recombinant; tags: N-terminal polyhistidine and DsRed monomer fusion (pET32a); label: CyDye5-dUTP incorporated in the synthesized complementary strand; 3' TTTTT single-stranded linker to array surface; dsDNA, one strand shown. The gist of the method:
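Using Ni–NTA, transcription factors fused N-terminally to polyhistidine and DsRed were purified after expression in E. coli BL21-CodonPlus. These were incubated at 200 nM with a blocked, double-stranded custom Agilent array for 1 h at 25 °C in a buffer containing 50 µM zinc acetate, and the array was washed. The binding signal is per-feature fluorescence intensity (arbitrary units) on an Axon 4000B scanner.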
On to “GGTTGTAATCTATAGGGGTCCTTGTATAGAAATATCGTTTCGGAGTCACCTAGTGCAG”, for which the binding signal was 8880 fluorescence intensity (a.u.). As for “GTGTTAGGTGCTGAGATTTTTGTACTTGCTTTATTATTTTCGGAGTCACCTAGTGCAG”, the figure is 8860 fluorescence intensity (a.u.). On to “GACCACTAGCAGCCTCGTAACGTTTGCCTCATTTCATCAGCGGAGTCACCTAGTGCAG”, for which the binding signal was 10500 fluorescence intensity (a.u.).

With “CGTCGATGCCAATACAATAACCATCATCATCATCATCATTCGGAGTCACCTAGTGCAG”, the binding signal was 8210 fluorescence intensity (a.u.). As for “AACGCGTGTATTTCTATGCTTTTGATATTGATCTTGCATCCGGAGTCACCTAGTGCAG”, the figure is 8230 fluorescence intensity (a.u.).

Regarding “ATTAATTCTGTTTTTTTCAAGTCTCTCTCGCTCTCGCTCCCGGAGTCACCTAGTGCAG”, the binding signal was 8820 fluorescence intensity (a.u.). The same measure for “TGTACGTGACCAGTAACGCGTTGACCTTTTCTTTGTTGAACGGAGTCACCTAGTGCAG”: 17000 fluorescence intensity (a.u.).

Consider “TCTTTTGCTTCTGTTCTGCACCGGTCTCTCTGATGGATGTCGGAGTCACCTAGTGCAG”, for which the binding signal was 9680 fluorescence intensity (a.u.).

In the case of “ATATTGTTGACTTTTTAGCACATGTTTAACCGTTCATCTTCGGAGTCACCTAGTGCAG”, the binding signal was 19600 fluorescence intensity (a.u.).

As for “CTAGATTTTTTGGTGACATTTTTTAGTTGGTGTGCACGTGCGGAGTCACCTAGTGCAG”, the binding signal is 10200 fluorescence intensity (a.u.). In the case of “GCTGTTTCCTGGAGGTTCCATCCATGCTATCCTGTGCTCGCGGAGTCACCTAGTGCAG”, the binding signal is 8470 fluorescence intensity (a.u.). As for “CCCCATCCATTGCAACGGCAACATACACACACCACCACCACGGAGTCACCTAGTGCAG”, the figure is 8350 fluorescence intensity (a.u.); as for “TTTCTTCGTCCTCTTGGTTTCCCTTTCAATTCATTCATTTCGGAGTCACCTAGTGCAG”, 8460 fluorescence intensity (a.u.); as for “GCTCCTCCTCCTCTTCCCGCCTCACCGCCGCACCACCTCTCGGAGTCACCTAGTGCAG”, 8550 fluorescence intensity (a.u.). The same measure for “ATTATATTTTAGGTCGCATTTTGATTCTTTTCATGTAATCCGGAGTCACCTAGTGCAG”: 8660 fluorescence intensity (a.u.). As for “GCCGTTGACTTTTTATTACATGTTTGACCGTTCGTCTTATCGGAGTCACCTAGTGCAG”, the binding signal is 62900 fluorescence intensity (a.u.).

As to “TGCCTCCTTTTGTTTTGCGTCTCCTTATCAGAGTGGATTGCGGAGTCACCTAGTGCAG”, the binding signal is 8350 fluorescence intensity (a.u.).

For the sequence “TCTTGCGACGATCGTGTGGGGTGGGTTCGTGTGCTCTCTCCGGAGTCACCTAGTGCAG”, the binding signal was 19500 fluorescence intensity (a.u.). On to “CTACTTTCACTCCCACCCACCCGACACAGCCGGAGCGCGCCGGAGTCACCTAGTGCAG”, for which the binding signal was 8630 fluorescence intensity (a.u.).

Regarding “AATTTTTTTTCAGCTGATCGCCACTTTATTCTTTTCATACCGGAGTCACCTAGTGCAG”, the binding signal was 10200 fluorescence intensity (a.u.). As for “TTTATACATATGTGTTTATCATACCTCACGTGTCGTATATCGGAGTCACCTAGTGCAG”, the figure is 8040 fluorescence intensity (a.u.); as for “CGCGCTCTGCATGTCGGTCCGTCAACTTGATCGCGATTCTCGGAGTCACCTAGTGCAG”, 8590 fluorescence intensity (a.u.); as for “AACAAAAGCACCCCTGTCCGATCCTATATTTGTTGCAGTTCGGAGTCACCTAGTGCAG”, 9240 fluorescence intensity (a.u.). As for “TATGCATCACCTCGTAATCCACAACTGACTTACCCTTTCTCGGAGTCACCTAGTGCAG”, the figure is 12300 fluorescence intensity (a.u.); as for “TGTATCTCAAATTCTTTCAGTTGGTTTTGTGCTCTTTTTACGGAGTCACCTAGTGCAG”, 8920 fluorescence intensity (a.u.); as for “GTGGAGCTATACCTTCTACTCTCAGCAATTGTCCTTTAGACGGAGTCACCTAGTGCAG”, 9460 fluorescence intensity (a.u.). The same measure for “AGTTGTGGACTGGAAGAGAGGGGAGGCATGGGGACAAAGACGGAGTCACCTAGTGCAG”: 9320 fluorescence intensity (a.u.); for “GGGGTGAACATTTCTTTCTTTCTGGTATTGTGGTTGAGGGCGGAGTCACCTAGTGCAG”: 19300 fluorescence intensity (a.u.).

Take “CTGGTTGGTAGGTACTTGCTTGATTAGATTGGGTTTGGTTCGGAGTCACCTAGTGCAG”: the binding signal is 11500 fluorescence intensity (a.u.). As for “CACAACTATTTCTACTTTTATCATTCCTACCTTTTCTAATCGGAGTCACCTAGTGCAG”, the figure is 8180 fluorescence intensity (a.u.); as for “AGTGTTGACCAGCTTTGACCACCTTACCCAACTCCTTGTGCGGAGTCACCTAGTGCAG”, 17200 fluorescence intensity (a.u.). As for “TAATGGGATGGGTGAAAAGTTATTGTTTTTGGTAGGCCTTCGGAGTCACCTAGTGCAG”, the figure is 9640 fluorescence intensity (a.u.); as for “TTATAAACTTGGTCAAACTTAATAAAGTTTGACTAGAAAACGGAGTCACCTAGTGCAG”, 8320 fluorescence intensity (a.u.). As for “GTGGGGCTCGGGTTCCGGCCGGTGTAGGGGAGGGGAGATGCGGAGTCACCTAGTGCAG”, the figure is 15700 fluorescence intensity (a.u.); as for “TTGCCTTGCCAGTCAGTGCTCGAGTTCGTCTCGCTCTCCGCGGAGTCACCTAGTGCAG”, 8730 fluorescence intensity (a.u.).

With “GGGAGGGGTGCGGCGCGGTGGCGCTGGAGCGGAGGAGCGTCGGAGTCACCTAGTGCAG”, the binding signal is 9990 fluorescence intensity (a.u.). “GGTGGTTCTTGCTTCACACAATCTGGCGCGCTTCAGAACACGGAGTCACCTAGTGCAG”: the binding signal is 13300 fluorescence intensity (a.u.).

“GTTTAGTTGATTTCAGGGCCAGTTCTTGTGGGGTTTTCAACGGAGTCACCTAGTGCAG”: the binding signal was 8490 fluorescence intensity (a.u.). The same measure for “GATGCGCGCGAACGGAGACGACGGGGTAGGGTGGGGAGGGCGGAGTCACCTAGTGCAG”: 12300 fluorescence intensity (a.u.); for “CCGTGGTTGGGGTGGTGGGCCGGGGTGTTACGTTAATGGGCGGAGTCACCTAGTGCAG”: 16500 fluorescence intensity (a.u.); for “CCACCTCGTTTTATGTAAAACACTTAATCTTCAACTTCAGCGGAGTCACCTAGTGCAG”: 8860 fluorescence intensity (a.u.). As for “GTGTGTGGGTGGTGGTATATTTTTTTTCTTTCTCTTGGTTCGGAGTCACCTAGTGCAG”, the binding signal is 12800 fluorescence intensity (a.u.). The same measure for “GAGTGGGTGTGGGTTTTCTAGTGGGCAGATTTAGTTTTAACGGAGTCACCTAGTGCAG”: 17200 fluorescence intensity (a.u.); for “CCCGGCCCATCTCTCTGGCTCGCACTCCGCCTCCGCCACCCGGAGTCACCTAGTGCAG”: 10500 fluorescence intensity (a.u.); for “GTATGCATTATTATGCTGATTAATTTGGCCTGGTTATTTGCGGAGTCACCTAGTGCAG”: 8160 fluorescence intensity (a.u.). For the sequence “GGTTTTTTCGGTTTTCGGTTGTCAGTTCGGTTTCTGTTTTCGGAGTCACCTAGTGCAG”, the binding signal was 15400 fluorescence intensity (a.u.). As for “GAGGCTGGGCTGGGCGGGCGTATCGTTCCTGCTCCCGGAGCGGAGTCACCTAGTGCAG”, the figure is 25400 fluorescence intensity (a.u.).
